# From PubChem
# Hits are enriched below; roughly 8% of the tested compounds scored in any of these assays.
# SARS PLpro yeast: inhibitors of SARS-CoV papain-like protease in yeast | S. cerevisiae expressing SARS-CoV PLpro, growth rescue | Potency, µM (top dose mostly 32.9 µM), for the others: at the top dose activity, positive = growth rescue, actives largely listed as activators | 330,000 tested, 0.19% active; calls by dose curve; further: potency means the concentration at half of the fitted maximal effect; 0% is about no effect; nearly all actives have a fitted effect of over 55% in size
# HCV inh: HCV inhibition; Huh7.5.1 HCVcc-Cre infection, luciferase reporter, 44 h; Potency, µM (highest dose often 41.8 µM), inactives show at the highest dose activity change, negative = inhibition, most hits filed as inhibitors; 340,000 tested, 3.4% active; AID 651820; active means well fitted inhibition curve with a large enough effect; inconclusive means small, poorly fitted or top-dose-only effect, or another doubt; inactive means no such curve, though single readings can be large or run the other way; further: potency means the concentration at half of the fitted maximal effect; on the % scale 0 is the no-effect control and ±100 the full control effect
#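 Antiviral activity was scored by luciferase reporter output from cells infected with HCVcc-Cre (~0.5 moi) in presence of compound, 44 h infection period, cells seeded 1,000/well 4 h prior.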
# HCMV inh: human cytomegalovirus inhibition. HFF cells, HCMV-luciferase reporter, 72 h; stronger effect = lower value. 410,000 tested, 4.5% active. activity change, negative = inhibition, % at 57.5 µM. AID 1259415; in the data active means activity change below about -60%; inconclusive means no clear call, values can overlap the other calls; inactive means above about -39%; further: on the % scale 0 is the no-effect control and ±100 the full control effect
#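 Two compound doses tested in HFFs infected with HCMV-luciferase, MOI 1 PFU/cell, 72 h at 37C. Lysate luminescence read with OneGlo; data normalized against buffer-only and 10uM Salinomycin inhibitor controls.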
# LASV entry inh: Lassa virus entry inhibition; Lassa virus pseudotype entry inhibition, cell reporter; Potency, µM (series often up to 37.9 µM), for inactives: at the top dose activity change, negative = inhibition, hits mostly inhibitors; 300,000 tested, 1.2% active; AID 540256; calls by dose curve; tested in HEK293 cells; further: potency means the concentration at half of the fitted maximal effect; on the % scale 0 is the no-effect control and ±100 the full control effect; nearly all actives have a fitted effect of over 50% in size
# FMDV inh: foot and mouth disease virus antiviral activity. FMDV antiviral cell-based qHTS. Potency, µM (series often up to 57.9 µM), without a hit: at the highest dose activity change, negative = inhibition, actives largely listed as inhibitors. 410,000 tested, 1.2% active; calls by dose curve; tested in HEK293T cells; further: read-out not given here; potency means the concentration at half of the fitted maximal effect; on the % scale 0 is the no-effect control and ±100 the full control effect; nearly all actives have a fitted effect of over 45% in size
# Marburg entry inh: blocks Marburg virus binding to or entry into cells | Marburg virus pseudotyped entry inhibition, cell reporter | Potency, µM (highest dose often 37.8 µM), without a hit: at the highest dose activity change, negative = inhibition, usual class: inhibitors | 300,000 tested, 1.8% active; calls by dose curve; tested in HEK293 cells; further: potency means the concentration at half of the fitted maximal effect; on the % scale 0 is the no-effect control and ±100 the full control effect
# An asterisk follows results filed as active; u = inconclusive; x = no result shown; + = active, no number; [ ] = remark or other dose.
SMILES,SARS PLpro yeast,HCV inh,HCMV inh,LASV entry inh,FMDV inh,Marburg entry inh
N#CCc1nn(-c2ccc(F)cc2)c(N)c1C#N,0%,5%,-61*,x,-3%,x
CCCCNc1c2c3c(cccc3n(C)c1=O)C(=O)c1ccccc1-2,1%,u,x,-28%,32µM*,u
CCOC(=O)c1cc(-c2ccccc2)n(-c2cccc(C(=O)Nc3cccc(SC)c3)c2)c1C,x,x,u,-3%[46.1 µM],10%,x
CCOC(=O)N1CCC(NC(=O)c2ccc3c(c2)N(Cc2ccc(F)cc2)C(=O)c2ccccc2S3=O)CC1 (centres undefined),x,x,-21,-30%[46.1 µM],-20%,-27%[46.1 µM]
Cc1ccccc1C(=O)N1CCN(c2ccc(NC(=O)c3ccc4c(c3)OCO4)cc2)CC1,0%,u,-38,u,13µM*,u
CCN(CC)c1ccc(NC(=O)C2CCCN(S(=O)(=O)c3ccc4c(c3)oc(=O)n4C)C2)c(C)c1 (centres undefined),x,x,-23,1%[46.1 µM],u,1%[46.1 µM]
COc1cccc(C(=O)Nc2cccc3ccccc23)c1OC,-8%,u,-11,u,21%,8.9µM*
O=C(CCCN1C(=O)/C(=C\c2cccs2)SC1=S)Nc1ccc(O)cc1,0%,u,-99*,u,-11%,u
CCc1ccc(NC(=O)c2ccc(F)c(S(=O)(=O)N3CCC4(CC3)OCCO4)c2)cc1,x,x,-90*,u,-26%,x
Brc1ccc(-c2cn3ccccc3n2)s1,-42%,8.9µM*,-11,u,-65%,u
CCCSc1ncc(Cl)c(C(=O)Nc2c(C(=O)Nc3ccc(C)cc3)oc3ccccc23)n1,x,x,12,8%[46.1 µM],-6%,10%[46.1 µM]
NC(=O)C1CN(C(=O)c2cccc(S(=O)(=O)N3CCc4ccccc43)c2)c2ccccc2O1 (centres undefined),-7%,-18%,-105*,x,-10%,x
Cc1ccc2cc3cc(C(=O)NCCCN4CCCC4)oc3nc2c1,-7%,14µM*,u,x,-19%,x
C/C=C/c1ccc(OCCCNC2CCCC2)c(OC)c1,-4%,0.89µM*,1,u,0%,u
CCOC(=O)N(C)C[C@H]1OCc2cn(nn2)CCCC(=O)N([C@@H](C)CO)C[C@@H]1C,x,x,-2,x,x,x
Cc1ccc(CN2C(=O)CN(C3CCC(C)CC3)C(=O)C2c2ccc(F)cc2)cc1 (centres undefined),x,x,u,-7%[46.1 µM],-11%,x
O=C1c2ccccc2NC(c2ccco2)N1/N=C/c1ccco1 (centres undefined),0%,-7%,31,-3%[46.1 µM],-2%,0%
O=C(O)c1cc(N/N=C/c2c(O)ccc3ccccc23)ccc1Cl,0%,10%,207,u,-21%,17%[46.1 µM]
CCCCn1c(=O)c(-[n+]2ccccc2)c([O-])c2ccccc21,-5%,14%,-62*,-6%,-12%,26%
CCc1nc2c(OCc3cccc(Cl)c3)cccn2c1N(C)C(=O)c1ccc(C)cc1,x,x,-6,x,x,x
CC(=O)c1sc(NC(=O)COc2ccc(C(C)C)c(C)c2)nc1C,-5%,2.5µM*,-38,4%,-27%,23%[46.1 µM]
CCCCOc1c(Cl)cc(C(=O)N2CCN(CC(=O)N3CCCC3)CC2)cc1OCC,-5%,10µM*,-29,5%,-29%,-41%
CSc1ccc(-c2ccc(C(=O)NCC3CCCO3)c(N3CCC(O)CC3)n2)cc1 (centres undefined),x,x,x,x,46%,x
CCC(C(=O)Nc1cc(C)ccc1OC)n1nnc(C(=O)OC)c1C(=O)OC (centres undefined),x,x,7,26%[46.1 µM],-8%,3%[46.1 µM]
CCOC(=O)C(=CNc1ccccc1Cl)C(=O)OCC,3%,u,-61*,x,-2%,x
SMILES,SARS PLpro yeast,HCV inh,HCMV inh,LASV entry inh,FMDV inh,Marburg entry inh
Cc1cccc(N2CCN(C(=O)c3c(Cl)cnn3C)CC2)c1C,-5%,u,27,11µM*,u,u
CC(C)Oc1ccc(CNC(=O)Cn2nc(N3CCN(c4ccccc4)CC3)ccc2=O)cc1,x,x,7,-22%[46.1 µM],u,x
CN(CC(=O)Nc1ccc(Cl)c(C(F)(F)F)c1)C(=O)Cc1n[nH]c(=O)c2ccccc12,-2%,u,-73*,u,u,-26%
CCOC(=O)c1ccc(NC(=O)NCc2ccccc2OC)cc1,8%,11µM*,-4,x,11%,-17%[46.1 µM]
CN[C@@H]1CC[C@H](c2ccc(Cl)c(Cl)c2)c2ccccc21,-4%,x,x,x,u,x
CCCNC(=O)c1ccc2c(=O)c(O)c(-c3ccc(Cl)c([N+](=O)[O-])c3)[nH]c2c1,15%,5µM*,6,x,-14%,x
O=C(Cc1ccccc1)N/N=C/c1ccccc1OCc1ccc(Cl)cc1,3%,u,6,-25%,8%,24%
COc1ccc(-c2csc(N(CCCN(C)C)C(=O)c3ccccc3C)n2)cc1,3%,u,-61*,10µM*,1%,u
O=c1cc(-c2ccccc2)[nH]c2ccc(F)cc12,9%,-10%,-62*,u,5%,-45%
CC(C)Oc1ccc(C(=O)Nc2ccc3c(c2)CCCN3C(=O)c2cccs2)cc1,x,x,-89*,u,22µM*,x
O=C(Nc1ccccc1)c1ccc(Nc2c([N+](=O)[O-])cc([N+](=O)[O-])c3ccccc23)cc1,-16%,u,-74*,-27%,u,u
CCOC(=O)c1c(NC(=O)CSc2nnc(-c3ccccc3C)n2C)sc(C(C)=O)c1C,2%,10µM*,-35,-13%,u,7%
Cc1cc(C)cc(N(CC(=O)Nc2ccccc2-c2ccccc2)S(=O)(=O)c2ccccc2)c1,-11%,14%,-22,21%,0%,2%
CCOC(=O)c1cnc(-n2nc(C)cc2C)nc1NCCO,-1%,-2%,18,-4%,-10%,-3%
Cc1c(C(=O)N2CCC(Cc3ccccc3)CC2)sc2ncnc(NCc3ccccn3)c12,x,x,x,x,-29%,x
Cc1ccc(C(=O)N(Cc2cc3cccc(C)c3nc2N2CCC(O)CC2)C2CC2)cc1,x,x,x,x,-13%,x
CCCCCC(/C=N/Nc1ccc(S(=O)(=O)N2CCOCC2)cc1[N+](=O)[O-])=C\c1ccccc1,-8%,0%,-96*,-12%,-17%,u
CCN(Cc1ccncc1)Cc1ccc2c(c1)CN(C(=O)c1ccc(C)cc1)CCO2,x,x,x,x,-8%,x
CC(C)C[C@H]1CN([C@@H](CC(C)C)CN2CCC[C@@H]2CN2C(=O)C(=O)NC[C@@H]2Cc2ccccc2)C(=O)C(=O)N1CC1CCCCC1,x,5%,-66*,x,-6%,x
Cc1cccc(C(=O)N(Cc2cccs2)C2CCS(=O)(=O)C2)c1 (centres undefined),3%,9%,-9,x,-8%,x
